# Test results published in PubChem BioAssay (EPA / NIEHS).
# Inconclusive results are not listed. Calls of active or inactive are those of the source. Rule for the calls, unless noted: active = hit-call score of the fitted dose curve at least 0.9, where 1 is the maximum; inactive = score below 0.9.
# How the values were obtained:
# [1] = CCTE_Deisenroth_5AR_NBTE_donor: CCTE's 5alpha-reductase NanoBRET Target Engagement Assay […], Deisenroth Lab (AID 2284319); settings: actives raise or lower the signal
# Method in brief: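 HEK293T cells transiently expressing SRD5A2-NanoLuc, exposed 5 h to chemicals (8 points, 10 nM - 29.9 uM), with testosterone tracer for the final 2 h. Donor luminescence at 460 nm read after Nano-Glo substrate plus extracellular NanoLuc inhibitor; bidirectional fit versus DMSO.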
# [2] = CCTE_Deisenroth_5AR_NBTE_acceptor: CCTE's 5alpha-reductase NanoBRET Target Engagement Assay - Autofluorescence Screen, Deisenroth Lab (AID 2284321); settings: actives raise or lower the signal;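 note: compound fluorescence in the acceptor channel under 460 nm excitation flags autofluorescence artifacts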
# Method in brief: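 Chemicals diluted to a nominal 100 uM in DMSO were scanned at 460 nm excitation. Samples were read in three independent runs (n=3). Gain or loss of acceptor signal was fitted relative to DMSO.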
# SRD5A2 (gene 6716) = test: CCTE_Deisenroth_5AR_NBTE_ratio: CCTE's 5alpha-reductase NanoBRET Target Engagement Assay - Ratio, Deisenroth Lab (AID 2284322); settings: actives raise or lower the signal
# Method in brief: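 Reverse-transfect HEK293T with pNLF1-C-SRD5A2, express 20 h. Pre-incubate cells with chemical 3 h (8-point series, 10 nM - 29.9 uM, duplicate). Add testosterone tracer, 2 h more. Add substrate/inhibitor, read donor and acceptor emission.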
# IYD (gene 389434) = test: CCTE_GLTED_hIYD: CCTE's human Iodotyrosine Deiodinase (xIYD) Inhibition Assay, Great Lakes Toxicology and Ecology Division (GLTED) Lab (AID 2284317; active = hit-call score of the fitted dose curve at least 0.9, where 1 is the maximum;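 note: cell-free human IYD enzyme made in baculovirus insect cells; iodide freed from monoiodotyrosine measured by cerium arsenite color change at 420 nm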)
# Method in brief: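 Human IYD expressed in a baculovirus-insect cell system was incubated 3 h with monoiodotyrosine and test chemical. Released iodide, separated on Dowex columns, was quantified by the Sandell-Kolthoff reaction at 420 nm; plates were normalized to MNT and DMSO/NaOH controls.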
# SERPINA7 (gene 6906) = test: CCTE_GLTED_hTBG: CCTE's human Thyroxine-binding Globulin (TBG) Inhibition Assay, Great Lakes Toxicology and Ecology Division (GLTED) Lab (AID 2284343; active = hit-call score of the fitted dose curve at least 0.9, where 1 is the maximum;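 note: active chemicals lower fluorescence versus DMSO baseline by displacing probe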)
# Method in brief: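 Cell-free binding assay in which human TBG is incubated with test chemical for 2 hours and displacement of the fluorescent probe ANSA is read at 380 nm excitation/475 nm emission. Activity is fitted against DMSO as the negative control.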
# [3] = CCTE_Mundy_HCI_iCellGluta_NOG_NeuriteLength: CCTE's Neurite Outgrowth Assay in iCellGluta cells for Neurite Length, Mundy Lab (AID 2284318; active = hit-call score of the fitted dose curve at least 0.9, where 1 is the maximum)
# Method in brief: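 Automated high-content imaging of betaIII-tubulin (Alexa Fluor-488) and Hoechst-stained cells gave neurite length, normalized to the DMSO baseline.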
# [4] = IUF_NPC1_cytotoxicity_72hr: Cytotoxicity Assessment at 72 hours in the Leibniz Research Institute for Environmental Medicine (IUF) Neural Progenitor Cell Proliferation Assay (NPC1) (AID 2284332; active = hit-call score of the fitted dose curve at least 0.9, where 1 is the maximum;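 note: rising LDH signal means more cytotoxicity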)
# Method in brief: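 Single human fetal cortex neural progenitor spheres (GW 16-19, 0.25-0.35 mm) in EGF/FGF proliferation medium were exposed to compound for 72 h at 37C without renewal. Medium LDH release was read as resorufin fluorescence and fitted as gain-of-signal.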
# [5] = CCTE_Mundy_HCI_iCellGluta_NOG_NeuronCount: CCTE's Neurite Outgrowth Assay in iCellGluta cells for Neuron Count, Mundy Lab (AID 2284340; active = hit-call score of the fitted dose curve at least 0.9, where 1 is the maximum;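 note: cells fixed about 48 h after compound addition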)
# Method in brief: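 Neuron count read by automated high-content imaging of Hoechst 33342 and betaIII-tubulin/Alexa Fluor-488 labelling in human iPSC glutamatergic neurons. Activity fitted relative to DMSO.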
# [6] = CCTE_Mundy_HCI_iCellGluta_NOG_NeuriteCount: CCTE's Neurite Outgrowth Assay in iCellGluta cells for Neurite Count, Mundy Lab (AID 2284342; active = hit-call score of the fitted dose curve at least 0.9, where 1 is the maximum;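 note: chemical exposure about 48 hours starting 2 hours after plating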)
structure (smiles),measurement,setting,value
C=CCOC(=O)c1ccc(C(=O)OCC=C)c(C(=O)OCC=C)c1,outcome,[1],inactive
same,outcome,[2],inactive
same,outcome,SRD5A2 (gene 6716),inactive
O=C(O)CCC(=O)O,outcome,[1],inactive
same,outcome,[2],inactive
same,outcome,SRD5A2 (gene 6716),inactive
O=C(OCc1ccccc1)c1ccc(O)cc1,outcome,[1],inactive
same,outcome,[2],inactive
same,outcome,SRD5A2 (gene 6716),inactive
O=C(Nc1ccccc1)c1cc(Cl)ccc1O,outcome,IYD (gene 389434),inactive
COc1ccc(-c2coc3cc(O)cc(O)c3c2=O)cc1,outcome,[1],inactive
same,outcome,[2],inactive
same,AC50,SRD5A2 (gene 6716),23.6 µM (active)
same,AC50,SERPINA7 (gene 6906),23 µM (active)
O=c1c(O)c(-c2ccc(O)cc2O)oc2cc(O)cc(O)c12,AC50,IYD (gene 389434),144 µM (active)
CCCCC/C=C\C/C=C\CCCCCCCC(=O)O,AC50,IYD (gene 389434),137 µM (active)
CCCCCCCCCCCC(=O)N(C)CC(=O)O,outcome,[1],inactive
same,outcome,[2],inactive
same,outcome,SRD5A2 (gene 6716),inactive
CCCCC(CC)COC(=O)/C=C/c1ccc(OC)cc1 (stereo unspecified),outcome,IYD (gene 389434),inactive
CCCCCCCCCC[N+](C)(CCCCCCCCCC)CCC[Si](OC)(OC)OC,AC50,IYD (gene 389434),77.2 µM (active)
same,AC50,[1],33.2 µM (active)
same,AC50,[2],33.4 µM (active)
same,outcome,SRD5A2 (gene 6716),inactive
CCCCCCCOC(=O)c1ccc(O)cc1,AC50,IYD (gene 389434),50.4 µM (active)
same,AC50,SERPINA7 (gene 6906),10.6 µM (active)
CCCCCCCCCCCCCCCCCCOS(=O)(=O)O,AC50,IYD (gene 389434),19.5 µM (active)
CN(C)c1ccc2nc3ccc(=[N+](C)C)cc-3sc2c1,AC50,IYD (gene 389434),2.73 µM (active)
same,outcome,[1],inactive
same,AC50,[2],10 µM (active)
same,AC50,SRD5A2 (gene 6716),2.95 µM (active)
CCCCNS(=O)(=O)c1ccccc1,outcome,[3],inactive
same,outcome,[4],inactive
same,outcome,[5],inactive
same,outcome,[6],inactive
Oc1ccc(-c2ccccc2)c(Cl)c1,outcome,[1],inactive
same,outcome,[2],inactive
same,outcome,SRD5A2 (gene 6716),inactive
same,AC50,SERPINA7 (gene 6906),15.4 µM (active)
CCCCCCCCCCCCc1ccc(O)cc1,AC50,IYD (gene 389434),24 µM (active)
same,outcome,[1],inactive
same,outcome,[2],inactive
same,outcome,SRD5A2 (gene 6716),inactive
same,AC50,SERPINA7 (gene 6906),6.15 µM (active)
CC1=NN(c2ccc(S(=O)(=O)O)cc2)C(=O)C1N=Nc1ccccc1 (stereo unspecified),outcome,[1],inactive
same,outcome,[2],inactive
same,AC50,SRD5A2 (gene 6716),10 µM (active)
same,AC50,SERPINA7 (gene 6906),27.3 µM (active)
CCCCCCCCCCCCCC(=O)OC(C)C,outcome,[1],inactive
same,outcome,[2],inactive
same,outcome,SRD5A2 (gene 6716),inactive
